Out of some 410,000 compounds screened, about 18,000 (4.4%) were called active. Another 7% or so got no clear call; they are omitted. What follows is part of a selection rich in actives, with near analogues and random picks from the rest. Unmarked numbers belong to inactive results. Rule as the data show it: active = activity change below about -60%; inconclusive = no clear call, values can overlap the other calls; inactive = above about -39%.
Test: qHTS Assay for inhibitors of the human cytomegalovirus (HCMV)
Conditions: HFF cells, HCMV-luciferase reporter, 72 h; at 57.5 µM; hits give low values
Outline: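 After 16 h attachment at 37C, HFF cells received test compound and HCMV-luciferase (1 PFU/cell); reporter luminescence read 72 h later, data normalized against buffer-only and known inhibitor Salinomycin.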
O=C(Nc1nnc([C@H]2C[C@H](O)[C@@H](CO)O2)s1)c1cccc(Cl)c1 gave an activity change, negative = inhibition of 40.2%.
With COc1ccc(CCN2C(=O)N(c3cccc(OC)c3)C(=O)C2CC(=O)Nc2ccccc2)cc1 (configuration not stated) the activity change, negative = inhibition was 30.6%.
Cc1nn(C)c(C)c1CN(C(=O)CCc1nnc(Cc2c[nH]c3ccccc23)o1)C(C)C gave an activity change, negative = inhibition of 9.02%.
In the case of C=CCNC(=S)/N=c1/ccccn1Cc1ccccc1, the activity change, negative = inhibition is reported as -98.8% (active).
With O=C(NC1CCC(O)CC1)c1ccccc1OCc1ccc(F)cc1 (configuration not stated) the activity change, negative = inhibition was -22.6%.
Cc1ccc2nc(NC(=O)c3nc(SCc4ccccc4F)ncc3Cl)sc2c1 showed an activity change, negative = inhibition of 16.7%.
With Cc1ccccc1OCCOc1ccc([N+](=O)[O-])cc1/C=N/n1cnnc1 the activity change, negative = inhibition was -98.2% (active).
With CN(C1CCS(=O)(=O)C1)S(=O)(=O)c1ccc2ccccc2c1 (configuration not stated) the activity change, negative = inhibition was -24.3%.
With COC(=O)c1ccccc1NC(=O)Cn1c(=O)n(-c2cccc(C(F)(F)F)c2)c(=O)c2c(C)c(C)sc21 the activity change, negative = inhibition was -21.9%.
Molecule Cc1cccc(C(=O)Nc2ccc(-c3nc4ncccc4o3)cc2C)c1 has an activity change, negative = inhibition of 24.6%.
Work on O=C(CSc1nn(-c2ccc(F)cc2)c(=S)s1)NC1CCS(=O)(=O)C1 (configuration not stated) yielded an activity change, negative = inhibition of -34.3%.
In the case of Cc1c(C(=O)N(C)C)sc2c1c(=O)n(-c1ccc(F)cc1)c(=O)n2CC(=O)N(C)c1ccccc1, the activity change, negative = inhibition is reported as 7.53%.
N#Cc1ccccc1Sc1ccccc1C(=O)OCC(=O)NC1CCCCC1 showed an activity change, negative = inhibition of -31.3%.
Work on CNc1ccc(-c2nc(-c3ccccc3C)no2)cc1[N+](=O)[O-] yielded an activity change, negative = inhibition of 63.3%.
With Cc1ccc(CCNC(=O)Cn2c(-c3cccs3)cc3cc(F)ccc32)cc1 the activity change, negative = inhibition was -16.7%.
Molecule COc1ccc(-c2nn3c(-c4ccc(OC)cc4)nnc3c3ccccc23)cc1 has an activity change, negative = inhibition of 7.26%.
COC(=O)c1ccc(OC)c(Cn2c(=O)n(Cc3ccccc3)c(=O)c3c2c2cc(OC)ccc2n3C)c1 showed an activity change, negative = inhibition of 7.51%.
CCOC(=O)c1ccc(N2C(=O)c3n[nH]c(-c4ccco4)c3C2c2ccc(O)cc2)cc1 (configuration not stated) gave an activity change, negative = inhibition of -8.9%.
Cc1ccc(S(=O)(=O)NCC(=O)OCC(=O)N2CCc3ccccc32)cc1 gave an activity change, negative = inhibition of -5.73%.
For CCOC(=O)c1ccc(NC(=O)CCn2cnnn2)cc1, the activity change, negative = inhibition was 20.5%.
With Cc1occc1C(=O)NC1CCCN(Cc2ccc(CC(C)C)cc2)C1 (configuration not stated) the activity change, negative = inhibition was -69.3% (active).
In the case of COc1ccc(NC(=O)CSC2=Nc3ccccc3C3=NC(CC(=O)NCc4ccccc4OC)C(=O)N23)cc1Cl (configuration not stated), the activity change, negative = inhibition is reported as 17.7%.
With CC(=O)N1CCc2c(sc(NC(=O)CCS(=O)(=O)c3ccc(C)cc3)c2C(N)=O)C1 the activity change, negative = inhibition was 5.61%.
In the case of O=C1CC(c2ccccc2)=NN1c1ccc([N+](=O)[O-])cc1, the activity change, negative = inhibition is reported as -78% (active).
For CCC(=O)N1CCc2cc(S(=O)(=O)NC(Cc3ccccc3)C(=O)NCc3ccc(C)cc3)ccc21 (configuration not stated), the activity change, negative = inhibition was 5.04%.
Cc1ccc2nc(COc3cccc(NC(=O)c4cccc(Cl)c4)c3)cc(=O)n2c1 gave an activity change, negative = inhibition of 9.28%.
In the case of COn1c(-c2ccc(Cl)cc2Cl)nc2ncccc21, the activity change, negative = inhibition is reported as -63.6% (active).
Molecule CCCCN1CCNC1=S has an activity change, negative = inhibition of 47%.
COc1ccc(-c2nn(CC(=O)Nc3ccccc3F)c3c2cnc2ccc(F)cc23)cc1 gave an activity change, negative = inhibition of 39.2%.
Work on Cc1cc(-c2ccc(S(=O)(=O)N3CCN(c4cccc(C(F)(F)F)c4)CC3)s2)on1 yielded an activity change, negative = inhibition of -38.1%.
Work on COc1ccc(NS(=O)(=O)c2ccc(N3CCOCC3)c(NC(=O)c3ccccc3Br)c2)cc1 yielded an activity change, negative = inhibition of 0%.
Cc1ccnc(NC(=O)C2CCN(S(=O)(=O)c3c(C)c(C)cc(C)c3C)CC2)c1 gave an activity change, negative = inhibition of -4.39%.
For CCc1ccc(NC(=O)c2cnc3c(-c4ccccc4)c(C)nn3c2C)cc1, the activity change, negative = inhibition was -0.863%.
In the case of O=C(O)c1ccc(CSc2nc3cccnc3n2Cc2cccc(F)c2)cc1, the activity change, negative = inhibition is reported as 40.5%.
With COc1ccc(NC(=O)C2CCC(CNS(=O)(=O)c3csc(C(N)=O)c3)CC2)cc1OC (configuration not stated) the activity change, negative = inhibition was -65.3% (active).
With COc1cc2[nH]c(=O)n(Cc3ccc(C(=O)NCc4ccc(C)cc4)cc3)c(=O)c2cc1OC the activity change, negative = inhibition was -0.48%.
Molecule Cc1cccc(-n2ncc(C(=O)N3CCC(C)CC3)c2C2CCN(C(=O)OC(C)(C)C)CC2)c1 has an activity change, negative = inhibition of 0%.
For O=C(NCc1ccccc1)c1cc(-c2cccc(Cl)c2)on1, the activity change, negative = inhibition was 21.7%.
With CCc1ccccc1NC(=O)CSc1nnc(-c2ccccc2)c(-c2ccccc2)n1 the activity change, negative = inhibition was -84.3% (active).
With Cc1ccc(S(=O)(=O)n2nc(C)c(S(=O)(=O)N3CCCCCC3)c2C)cc1 the activity change, negative = inhibition was 1.89%.
In the case of COc1cc(C(=O)Nc2cc(C(F)(F)F)ccc2N2CCOCC2)ccc1O, the activity change, negative = inhibition is reported as 37.5%.
CC1CCc2sc(C(=O)N/N=C/C3CCCCC3)cc2C1 (configuration not stated) gave an activity change, negative = inhibition of 13.4%.
CCOc1ccc(-n2c(C)nc3c(cnn3-c3ccc(C)cc3)c2=O)cc1 showed an activity change, negative = inhibition of -26.3%.
For Cc1ccccc1N1CC(C(=O)Nc2ccc3c(c2)OCO3)CC1=O (configuration not stated), the activity change, negative = inhibition was 31.2%.
For CS/C(=C\[N+](=O)[O-])Nc1ccc(C)cc1, the activity change, negative = inhibition was -61.4% (active).
Work on CCCNC(=O)CCC(=O)N1Cc2ccccc2Oc2ncccc21 yielded an activity change, negative = inhibition of 2.27%.
CN(c1ccc(C(=O)N2CCc3ccccc3C2)cc1)S(C)(=O)=O gave an activity change, negative = inhibition of 5.34%.
Cc1ccc2c(=O)c(C(=O)c3cccc(Cl)c3)cn(CC(=O)NCc3ccccc3)c2n1 gave an activity change, negative = inhibition of -12.2%.
For O=C(NN=CC=Cc1ccccc1)C(O)C(O)C(=O)NN=CC=Cc1ccccc1 (configuration not stated), the activity change, negative = inhibition was -99% (active).
With CCc1ccc2c(c1)NC(=O)C2(C)Cc1ccc(OC(F)(F)F)cc1 (configuration not stated) the activity change, negative = inhibition was -75.3% (active).
In the case of CCCS(=O)(=O)NC(=O)C1(C)CCCN(C(=O)c2cc(C)on2)C1 (configuration not stated), the activity change, negative = inhibition is reported as 32.5%.
In the case of Cc1ccc2nc(N3CCN(c4cccc(Cl)c4)CC3)c3nnnn3c2c1, the activity change, negative = inhibition is reported as -71.6% (active).
In the case of C=CCN(CC=C)S(=O)(=O)c1ccc(C(=O)Nc2nc3c(s2)CCc2ccccc2-3)cc1, the activity change, negative = inhibition is reported as -86.4% (active).
Work on CCOC(=O)C(Cc1ccccc1)NC(=O)CCc1c(C)nc2c(c(C)nn2-c2ccc(C)c(C)c2)c1C (configuration not stated) yielded an activity change, negative = inhibition of 35.7%.
With CN(C)CCCN(C(=O)c1ccc(S(=O)(=O)N2CCCCCC2)cc1)c1nc2ccc(Br)cc2s1 the activity change, negative = inhibition was -66.2% (active).
With COc1ccc(NS(=O)(=O)c2ccc(NC(C)=O)cc2)cc1OC the activity change, negative = inhibition was -79.8% (active).
CCOC(=O)c1ccccc1NC(=O)CCc1c(C)nc2c(c1C)c(=O)n(C)c(=O)n2C showed an activity change, negative = inhibition of 5.18%.
For CCOC(=O)c1c(C)[nH]c(CCC(=O)NCCCN2CCN(c3cccc(Cl)c3)CC2)c1C, the activity change, negative = inhibition was -37.8%.
With Cc1ccc(C(=O)NC(=S)Nc2ccc(N3CCOCC3)cc2)cc1 the activity change, negative = inhibition was -103% (active).
With O=c1c2ccccc2nc2n1C(CSCc1cccc(C(F)(F)F)c1)CS2 (configuration not stated) the activity change, negative = inhibition was -67.5% (active).
In the case of O=C1C=C(c2ccc(Cl)cc2)C(=O)N1Nc1ccccc1, the activity change, negative = inhibition is reported as -97.6% (active).
Work on CC1=C(c2ccc(F)cc2)S(=O)(=O)N=C1N1CCC(C(=O)NCCc2ccccc2C)CC1 yielded an activity change, negative = inhibition of -1.97%.
Molecule Cn1c(=O)sc2cc(NS(=O)(=O)c3ccc(C(C)(C)C)cc3)ccc21 has an activity change, negative = inhibition of -1.79%.
For CC(C)OC(=O)CN1CCN(c2ccc(Cl)cc2)CC1, the activity change, negative = inhibition was -25.8%.
In the case of Cc1cc(Cl)ccc1C(=O)C1CCCN(C(=O)c2nonc2C)C1 (configuration not stated), the activity change, negative = inhibition is reported as -27.9%.
Molecule CCC(=O)N1CCc2cc(S(=O)(=O)NC(CC(C)C)C(=O)NCCc3cccc(C)c3)ccc21 (configuration not stated) has an activity change, negative = inhibition of -11.4%.
With Cc1cccc(N2CCN(C3=C(c4ccccc4)C(=O)c4ccccc43)CC2)c1C the activity change, negative = inhibition was -15.5%.
CCCCN1C(=O)c2[nH]nc(-c3ccccc3O)c2C1c1cccc(OCc2ccccc2)c1 (configuration not stated) showed an activity change, negative = inhibition of -19%.
CCOc1cc(C(=O)Nc2nnc3n2CCS3)cc(OCC)c1OCC showed an activity change, negative = inhibition of -4.78%.
Work on Cc1c(Cl)cccc1NC(=O)N1CCN(C(=O)c2nsc3ccccc23)CC1 yielded an activity change, negative = inhibition of 0%.
For COc1cccc(C(O)c2nc(-c3ccc(C)c(C)c3)cs2)c1 (configuration not stated), the activity change, negative = inhibition was -60.7% (active).
For Cc1noc2ncnc(NCc3ccccc3Cl)c12, the activity change, negative = inhibition was -26.2%.
In the case of O=S(=O)(NCC(c1ccccc1)N1CCc2ccccc21)c1ccccc1 (configuration not stated), the activity change, negative = inhibition is reported as 1.26%.
Fc1ccc(-c2nc(Nc3cccc(Cl)c3)nc3c2COc2ccccc2-3)cc1 gave an activity change, negative = inhibition of -30.5%.
O=C(c1ccco1)N1CCN(C(=O)C2c3ccccc3Oc3ccccc32)CC1 showed an activity change, negative = inhibition of -21.7%.
CC(C)(O)C#Cc1ncc(C(F)(F)F)cc1Cl gave an activity change, negative = inhibition of -30.8%.
COC(=O)CC1Oc2ccccc2-n2cc(-c3ccccc3)nc21 (configuration not stated) gave an activity change, negative = inhibition of -14.2%.
Work on COc1ccc(Cn2c(=O)c3oc4ccccc4c3n(CC(=O)Nc3ccc(F)cc3F)c2=O)cc1 yielded an activity change, negative = inhibition of 6.84%.
With CS(=O)(=O)N(CC(=O)NCc1ccco1)c1ccc2c(c1)OCO2 the activity change, negative = inhibition was -9.98%.
CC(=O)Nc1ccccc1OC(=O)N1CCOCC1 gave an activity change, negative = inhibition of -15.8%.
In the case of COc1ccc(C)cc1S(=O)(=O)Nc1cc2c3c(c1)CCC(=O)N3CCC2, the activity change, negative = inhibition is reported as 0.474%.
Work on CCOC(=O)c1cccc(NC(=O)c2ccc(F)cc2F)c1 yielded an activity change, negative = inhibition of 17.1%.
With Cc1nnc(SCC(=O)N2c3ccccc3C(C)(c3ccc(Cl)cc3)CC2(C)C)s1 (configuration not stated) the activity change, negative = inhibition was -74.1% (active).
Molecule CCn1c(C(C)NC(=O)c2ccc(C)cc2)n[nH]c1=S (configuration not stated) has an activity change, negative = inhibition of 12.4%.
For COc1ccc(C(=O)NC2CC(C)(C)NC(C)(C)C2)cc1OC, the activity change, negative = inhibition was 7.69%.
Work on CSc1ccccc1-c1nnc(NC(=O)c2ccc3c(c2)OCCO3)o1 yielded an activity change, negative = inhibition of 21.3%.
In the case of C#Cc1ccc(NC(=O)C2(C)CCN2C(=O)Cc2ccc(-c3ccccc3)cc2)cc1 (configuration not stated), the activity change, negative = inhibition is reported as -83.5% (active).
% is scaled to controls: 0 for no effect and ±100 for the full control effect.
